Where a name gives a salt, the structure may show the parent alone. ± gives the standard deviation of the averaged measurements.

24 molecules from the supplement of paper PMC10720658 can be followed below.

The experiment has as its system AEK1 (Tb927.3.2440). The experiment in a line: percent reduction in TR-FRET probe signal relative to DMSO control; higher = stronger displacement of ATP-site probe (binding). Particulars: 1 µM; incubation time 1 h.
Consider `O=C1NC(=O)C(c2ccccc2[N+](=O)[O-])=C1Nc1ccc(O)c(Cl)c1`, for which the “percent reduction in TR-FRET probe signal” value (from here on “percent reduction”) was -2.58 ± 9.4%.

As for `CCCCCCCCCCCCCCCCOP(=O)([O-])OCC[N+](C)(C)C` [Miltefosine], the “percent reduction” value was determined as 4.96 ± 18%. `Cn1sc(=O)n(Cc2ccccc2)c1=O`: the “percent reduction” value was -18.6 ± 15%. With `CN(c1ccccc1CNc1nc(Nc2ccc3c(c2)CC(=O)N3)ncc1C(F)(F)F)S(C)(=O)=O` the figure was 55.1 ± 4.3%; with `COc1cc2nccc(Oc3ccc(NC(=O)C4(C(=O)Nc5ccc(F)cc5)CC4)cc3)c2cc1OC.O=C(O)C[C@H](O)C(=O)O` [Cabozantinib malate (XL184)], 4.34 ± 3.9%; with `O=C1NC(=O)[C@@H](c2cn3c4c(cccc24)CCC3)[C@@H]1c1c[nH]c2ccccc12` [Tivantinib (ARQ 197)], 5.86 ± 12%. In the case of `Cl.Cl.NC1(c2ccc(-c3nc4ccn5c(=O)[nH]nc5c4cc3-c3ccccc3)cc2)CCC1`, the “percent reduction” value was -1.31 ± 6.8%. The figure for `Cl.O=S(=O)(c1cccc2cnccc12)N1CCCNCC1` [Fasudil (HA-1077) HCl] is 4.93 ± 2%; for `CNC(=O)c1cc(Oc2ccc(NC(=O)Nc3cc(C(C)(C)C)nn3-c3ccc4ncccc4c3)c(F)c2)ccn1` [DCC-2036 (Rebastinib)] it is 21.5 ± 15%.

As to `Oc1ccc(Nc2nc(-c3ccc(Cl)cc3)cs2)cc1`, the “percent reduction” value is -4.54 ± 4.1%.

For `CS(=O)(=O)CCNCc1ccc(-c2ccc3ncnc(Nc4ccc(OCc5cccc(F)c5)c(Cl)c4)c3c2)o1.Cc1ccc(S(=O)(=O)O)cc1.Cc1ccc(S(=O)(=O)O)cc1`, the “percent reduction” value was found to be 19.5 ± 21%. The figure for `Cc1ccc(Nc2nccc(N(C)c3ccc4c(C)n(C)nc4c3)n2)cc1S(N)(=O)=O` [Pazopanib HCl] is 3.07 ± 12%.

For `CC[C@H](Nc1ncnc2[nH]cnc12)c1nc2cccc(F)c2c(=O)n1-c1ccccc1` [CAL-101 (Idelalisib, GS-1101)], the “percent reduction” value worked out at 0.66 ± 12%. On to `O=C1c2ccccc2-c2n[nH]c3cccc1c23`, for which the “percent reduction” value is -3.83 ± 17%.

Turning to `CO[C@H]1C[C@@H]2CC[C@@H](C)[C@@](O)(O2)C(=O)C(=O)N2CCCC[C@H]2C(=O)O[C@H]([C@H](C)C[C@@H]2CC[C@@H](O)[C@H](OC)C2)CC(=O)[C@H](C)/C=C(\C)[C@@H](O)[C@@H](OC)C(=O)[C@H](C)C[C@H](C)/C=C/C=C/C=C/1C` [Rapamycin (Sirolimus)], the “percent reduction” value was -8.37 ± 4.2%. Take `Cn1c(Nc2ccc(C(F)(F)F)cc2)nc2cc(Oc3ccnc(-c4ncc(C(F)(F)F)[nH]4)c3)ccc21`: the “percent reduction” value stood at 34 ± 20%. Take `Nc1ccc(C(=O)Nc2cccc(-c3nc(N4CCOCC4)c4oc5ncccc5c4n3)c2)cn1`: the “percent reduction” value was -7.4 ± 3%. For the molecule `Cc1cc(CS(=O)(=O)c2ccccc2)cc(OCc2ccc(CN3CCC[C@@H]3CO)cc2)c1`, the “percent reduction” value is -6.92 ± 5.9%. As for `OCCn1cc(-c2cnc3nnn(Cc4ccc5ncccc5c4)c3n2)cn1`, the “percent reduction” value is -2.19 ± 3.1%. The figure for `O=C(Nc1ccc(-c2ccnc(Nc3ccc(N4CCOCC4)cc3)n2)cc1)[C@@H]1CCCN1` is 6.52 ± 10%; for `FC(F)(F)c1ccc(/C=C/c2nc(COc3ccc(CCCCn4ccnn4)cc3)co2)cc1` [Mubritinib (TAK 165)] it is 0.627 ± 0.93%; for `CO[C@H]1C[C@@H]2CC[C@@H](C)[C@@](O)(O2)C(=O)C(=O)N2CCCC[C@H]2C(=O)O[C@H]([C@H](C)C[C@@H]2CC[C@@H](OP(C)(C)=O)[C@H](OC)C2)CC(=O)[C@H](C)/C=C(\C)[C@@H](O)[C@@H](OC)C(=O)[C@H](C)C[C@H](C)/C=C/C=C/C=C/1C` [Ridaforolimus (Deforolimus, MK-8669)] it is 1.74 ± 22%. `CNC(=O)c1cc(Oc2ccc(NC(=O)Nc3ccc(Cl)c(C(F)(F)F)c3)cc2)ccn1` [Sorafenib]: the “percent reduction” value was determined as 17.5 ± 6.7%. The figure for `CS(=O)(=O)O.O=C(Nc1cccc(Cl)c1)Nc1ncc(CCNc2ncnc3ccsc23)s1` [SNS-314 Mesylate] is 0.813 ± 5%.
